Test results reported in ChEMBL document CHEMBL2218924, “A broad activity screen in support of a chemogenomic map for kinase signalling research and drug discovery” (Biochem J, 2013).

These compounds were tested against Casein kinase I isoform gamma-1 (Homo sapiens) (UniProt Q9HCP0). Conditions: at 1 µM.
Chain of Casein kinase I isoform gamma-1 (Homo sapiens) (Q9HCP0 whole entry, looked up, canonical isoform): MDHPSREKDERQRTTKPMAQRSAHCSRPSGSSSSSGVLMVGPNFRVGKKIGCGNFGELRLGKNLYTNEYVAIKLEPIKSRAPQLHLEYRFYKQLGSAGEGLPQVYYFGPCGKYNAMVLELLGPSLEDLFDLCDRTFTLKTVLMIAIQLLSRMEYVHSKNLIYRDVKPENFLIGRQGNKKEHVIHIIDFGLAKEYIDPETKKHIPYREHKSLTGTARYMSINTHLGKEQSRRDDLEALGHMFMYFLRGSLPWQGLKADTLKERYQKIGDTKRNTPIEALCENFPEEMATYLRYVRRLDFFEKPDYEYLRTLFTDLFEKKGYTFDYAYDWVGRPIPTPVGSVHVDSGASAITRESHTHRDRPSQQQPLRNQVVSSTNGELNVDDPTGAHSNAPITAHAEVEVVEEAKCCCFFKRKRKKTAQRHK
For `Nc1n[nH]c2nnc(-c3c(-c4ccccc4)nn4ccccc34)cc12`, the residual activity was 94%.
For `Nc1nc(Nc2ccc(S(N)(=O)=O)cc2)nn1C(=S)Nc1c(F)cccc1F`, the residual activity was 4%.
`Oc1ccc(-c2nc(-c3ccc(F)cc3)c(-c3ccncc3)[nH]2)cc1` gave a residual activity of 82%.
`Cn1nc2c3c(cccc31)C(=O)c1ccccc1-2` gave a residual activity of 99%.
Compound `COc1cccc(-c2cc(=O)c3ccccc3o2)c1N` has a residual activity of 95%.
In the case of `CC[n+]1c(/C=C/N(C)c2ccccc2)n(-c2ccccc2)c2ccc(-c3nc4ccccc4s3)cc21`, the residual activity is reported as 84%.
With `O=[N+]([O-])c1ccc(-c2nc(-c3ccc(F)cc3)c(-c3ccncc3)[nH]2)cc1` the residual activity was 75%.
`COc1cc2ncc(-c3ccccc3)nc2cc1OC` showed a residual activity of 90%.
`CCC(=O)Nc1ccc2ncnc(Nc3cccc(Br)c3)c2c1` showed a residual activity of 87%.
For `CCOc1cc2ncnc(Nc3cccc(Br)c3)c2cc1OCC`, the residual activity was 91%.
`c1ccc(-c2n[nH]c3c2oc2ccccc23)cc1` showed a residual activity of 87%.
Compound `Nc1ccc2ncnc(NCCc3ccc(Oc4ccccc4)cc3)c2c1` has a residual activity of 87%.
With `CN(C)c1ccc(/C=C2\C(=O)Nc3ccccc32)cc1` the residual activity was 91%.
`O=Nc1c(-c2c(O)[nH]c3ccccc23)[nH]c2ccccc12` showed a residual activity of 57%.
Compound `O=C(Nc1cccc(Nc2nccc(Nc3cccc(C(F)(F)F)c3)n2)c1)C1CC1` has a residual activity of 93%.
For `CO[C@H]1C[C@@H]2CC[C@@H](C)[C@@](O)(O2)C(=O)C(=O)N2CCCC[C@H]2C(=O)O[C@H]([C@H](C)C[C@@H]2CC[C@@H](O)[C@H](OC)C2)CC(=O)[C@H](C)/C=C(\C)[C@@H](O)[C@@H](OC)C(=O)[C@H](C)C[C@H](C)/C=C/C=C/C=C/1C`, the residual activity was 87%.
